Most compounds without a hit are left out; they make up all but 1.7% or so of the library.
Rin1-Abl PPI inh – inhibitors of Rin1-Abl protein binding, primary screen, biochemical, TR-FRET. Tyrosine-protein kinase ABL1 (Homo sapiens) + Ras and Rab interactor 1 (Homo sapiens), …. inhibition, % at 7.35 µM. 360,000 tested, 0.4% active; in the data active = inhibition above about 5%, passing the limit was not always enough
SUMO1 PPI mod – modulators of SUMO1 protein-protein interactions, primary screen, biochemical, uHTS; SUMO1 binding to a labelled peptide, TR-FRET, 1 h; AID 602429, 2012; inhibition, % at 20 µM; Small ubiquitin-related modifier 1 (Homo sapiens), P63165; 360,000 tested, 0.33% active; in the data active = inhibition above about 37%
Target sequence (P63165 whole entry, looked up): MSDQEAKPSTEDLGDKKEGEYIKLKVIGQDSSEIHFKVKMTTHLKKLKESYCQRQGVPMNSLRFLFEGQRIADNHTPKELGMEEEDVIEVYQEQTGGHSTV
Neddyl block – inhibitors of cullin neddylation, primary screen, biochemical, TR-FRET, uHTS, NAE and Ubc12. NEDD8-conjugating enzyme Ubc12 (Homo sapiens) + NEDD8-activating enzyme E1 regulatory …. inhibition, % at 25 µM. 360,000 tested, 0.58% active; in the data active = inhibition above about 36%
ATG4B inhibitor – ATG4B protease inhibitors, primary screen, biochemical, fluorescence, uHTS; Cysteine protease ATG4B (Homo sapiens), Q9Y4P1; ATG4B cleavage of LC3-PLA2, NBD-HPC fluorescence, 1 h; inhibition, % at 8.33 µM; 340,000 tested, 0.51% active
Target sequence (Q9Y4P1 whole entry, looked up): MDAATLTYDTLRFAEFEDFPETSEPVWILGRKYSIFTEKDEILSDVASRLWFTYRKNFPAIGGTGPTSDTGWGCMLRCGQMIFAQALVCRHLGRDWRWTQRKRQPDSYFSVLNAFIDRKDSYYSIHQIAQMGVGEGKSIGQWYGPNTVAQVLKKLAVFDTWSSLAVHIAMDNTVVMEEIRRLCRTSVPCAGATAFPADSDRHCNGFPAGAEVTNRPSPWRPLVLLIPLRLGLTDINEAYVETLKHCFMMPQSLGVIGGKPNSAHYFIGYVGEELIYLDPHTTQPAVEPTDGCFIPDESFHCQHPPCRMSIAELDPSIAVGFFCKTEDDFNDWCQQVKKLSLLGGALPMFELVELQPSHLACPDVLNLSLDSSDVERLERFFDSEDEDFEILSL
Neddyl conf – blockade of NEDD8 conjugation to cullin – biochemical, TR-FRET, single concentration, confirmation. calls only at 25 µM. 1,800 tested, 13% active. TR-FRET cullin neddylation biochemical assay. AID 652217, 2013. shares compounds with Neddyl block;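 also: neddylation substrate is the cullin 1 ring ligase complex with SKP2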
The depositor's hits bear a star; i = inactive; / = no result shown; + = active, no number. Rule as the data show it, unless noted: active = inhibition above about 40%; inactive = the rest.

SMILES	Rin1-Abl PPI inh	SUMO1 PPI mod	Neddyl block	ATG4B inhibitor	Neddyl conf
CC(=O)N(CC(=O)Nc1nn(-c2ccccc2)nc1C(N)=O)Cc1ccccc1	3	0	/	-5	/
CNS(=O)(=O)c1ccc(CNC[C@H]2O[C@@H](n3cnc4c(=O)[nH]c(N)nc43)[C@H](O)[C@@H]2O)cc1	6	-1	10	/	/
CSc1ccc(/C=C2\CCn3c2nc2cc(C(=O)O)ccc2c3=O)cc1	0	-12	46*	1	+
Cc1cc(N/N=C/c2ccc(N(C)C)cc2)nc(NCc2ccccc2)n1	-2	4	/	-3	/
CC(=O)c1ccc(NC(=O)CN2c3cccc4cccc(c34)S2(=O)=O)cc1	1	-19	48*	-13	i
N#CCC(=O)Nc1ccc(C(=O)NCCC(c2ccccc2)c2ccccc2)cc1	3	-2	-8	-3	/
COc1cnc(-c2ccccn2)nc1Oc1ccccc1Cl	-6	1	-4	2	/
Nc1c2c(=O)oc(-c3ccccc3)cc2nn1-c1ccccc1	5	-12	50*	-1	+
O=C(NCc1ccc(Cl)c(Cl)c1)c1cc(C2CCCCN2C(=O)c2ccccc2)on1 (centres undefined)	-2	1	-4	/	/
CC(C)OC(=O)/C(=C\c1ccc2c(c1)c1ccccc1n2C)NC(=O)c1ccccc1	-2	1	38*	-7	/
Nc1cc2c(cc1Br)-c1ccccc1C2=NO	1	-15	-15	2	/
Cc1cc(C)c(-c2c(O)c3cccc4c3n(c2=O)CCC4)c(C)c1	3	1	10	-8	/
OCCCNC(=S)Nc1ccc2nccnc2c1	-1	-10	49*	1	i
CCOC(=O)N1CCN(C(=O)CSc2ccc3nnc(-c4ccccn4)n3n2)CC1	-1	2	44*	-3	i
CC(=O)Nc1cccc(C(=O)NN2C(=O)NC3(CCC(C)CC3)C2=O)c1 (centres undefined)	-3	-9	-4	/	/
O=C(NCc1ccccc1)C(C1CC1)n1c(Cc2cc(F)cc(F)c2)nc2ccccc21 (centres undefined)	/	3	0	/	/
Cc1ccc(Cc2c(-c3ccc(Cl)cc3)nc3ccc(Br)cn23)cc1	-21	0	i	/	/
c1cc(N2CCOCC2)ccc1-c1ccc2nncn2c1	-7	-38	-3	/	/
O=c1c2ccccc2c(-c2cccc(C(F)(F)F)c2)nn1-c1ccccc1	0	3	11	12	/
CC1=CC(c2ccc(Cl)cc2)n2ncnc2N1 (centres undefined)	5	0	39*	0	i
COc1ccc2[nH]c3c(C)c4ccncc4c(C)c3c2c1	-22	-24	42*	-35	/
O=C(NCc1ccccc1)c1cnc(Cc2c[nH]c3ccccc23)c(I)c1	-3	-4	0	/	/
CCOc1ccc2[nH]c(=O)c(CN(Cc3ccco3)Cc3nnnn3Cc3ccccc3)cc2c1	-6	-4	34	0	/
CCC(=O)c1ccc(OCC(=O)Nc2nc(-c3cccnc3)cs2)cc1	-3	46*	-2	-3	/
O=C(NCCc1ccc(Cl)cc1)c1ccc2nc[nH]c2c1	-3	3	-1	-4	/
SMILES	Rin1-Abl PPI inh	SUMO1 PPI mod	Neddyl block	ATG4B inhibitor	Neddyl conf
O=C(Nc1ccc2nc(-c3ccccc3)oc2c1)c1ccco1	-3	-4	38*	-6	i
CCOc1ccc2[nH]c(=O)c(CN(CCCN3CCOCC3)Cc3nnnn3Cc3ccc(OC)cc3)cc2c1	0	-5	39*	-17	i
COC(=O)c1[nH]c2cc(OC)ccc2c1NC(=O)c1ccc2c(c1)OCO2	1	9	42*	-5	i
Nc1c(C(=O)Nc2ccc3c(c2)OCCO3)nnn1Cc1cccc(F)c1	1	5	40*	8	i
Cc1cccc(OCC(=O)Nc2ccccc2N2CCCCC2)c1	1	41*	10	13	/
Clc1ccc(-c2nc3cnccn3c2Nc2ccc3c(c2)OCO3)cc1	1	-8	41*	-8	i
Cc1cc2c(c(N)n1)c(=O)oc1ccccc12	4	-2	40*	0	i
Cc1nc2ccc(S(=O)(=O)NCC(=O)NCc3ccc(Cl)cc3)cc2s1	-3	1	-6	-7	/
COc1ccc(/C=C\c2cc(OC)c(OC)cc2CC[N+](C)(C)C)cc1OC	-7	-5	43*	-6	i
COC(=O)c1cc(C(=O)N2CCN(c3ccccc3OC)CC2)cc([N+](=O)[O-])c1	0	-16	-30	-4	/
COc1cc(O)cc(/C=C/c2ccccc2)c1	-2	-11	41*	-8	+
CCOC(=O)c1c(C)[nH]c(C(=O)Nc2cc(OCC)c(N3CCOCC3)cc2OCC)c1C	2	1	45*	-55	i
COc1cc2c(C#N)c(N3CCOCC3)nc(N)c2c(N)n1	-4	16	-31	-5	/
Cc1cccc(S(=O)(=O)C(C#N)c2nc3ccccc3nc2N2CC(C)OC(C)C2)c1 (centres undefined)	-4	-3	46*	1	i
O=C1c2c(-c3ccc(Br)cc3)noc2CCN1Cc1cn(-c2ccccc2)nn1	/	5	-14	/	/
CC(C)(C)c1ccc(C(=O)N2CCC2(C)C(=O)NCC(F)(F)F)cc1 (centres undefined)	-1	-2	0	/	/
Cc1cc(-c2cc(NC=O)c3ncc(-c4cccc(C(=O)NCCN(C)C)c4)n3c2)cc(C)c1O	-12	48*	11	/	/
Cc1cc(Cl)ccc1NC(=O)C(=O)N/N=C/c1ccc2c(c1)OCO2	4	4	43*	-10	i
Cn1c2ccccc2c2cc(/C=C(\NC(=O)c3ccccc3)C(=O)O)ccc21	-1	0	9	14	/
COC(=O)c1ccc(C(=O)Nc2ccc(N)cc2N)cc1	-1	47*	-12	-6	/
Cc1cc(C)c2c(N)c(C(=O)c3ccc(Cl)cc3Cl)sc2n1	0	-6	/	5	/
COc1ccc(Cc2c(-c3cccc(Cl)c3)nc3ccc(C)cn23)c(C)c1	7	-4	5	/	/
Cc1cc(C(=O)NCc2ccccc2)c(=O)[nH]c1C	-4	1	53*	1	+
Cc1ccc(S(=O)(=O)NC(=O)C2(C)CCN2C(=O)C2CCCCC2)nc1 (centres undefined)	1	-1	10	/	/
O=C(Nc1ccc(C(=O)N2CCCCC2)cc1)C1CC1	-2	5	5	2	/
COc1cc(Cl)ccc1OC1(C)CCN(Cc2cccc(OC)c2OC)C1 (centres undefined)	-3	-8	6	/	/
S=c1[nH]nc(-c2cc(-c3ccccc3)n[nH]2)n1/N=C/c1ccc(Br)s1	-3	61*	63*	-9	/
O=C(Nc1ccc(-c2nnc3n2CCCCC3)cc1)c1cc2ccccc2o1	-4	-5	-11	-10	/

From PubChem BioAssay
